Shown are actives, neighbours in structure and some others; about 1.7% of the full set was active somewhere.
GLP-1R agonist = qHTS of GLP-1 Receptor Agonists; Glucagon-like peptide 1 receptor (Homo sapiens), P43220; HEK293 GLP-1R CRE-luciferase, luminescence, 4-6 h; cells express a hypersensitive GLP-1R form; Potency, µM (series often up to 45.6 µM), usual class: activators; 380,000 tested, 0.007% active
GLP1R cytotox = qHTS of GLP-1 Receptor Inverse Agonists: Cytotox Screen; HEK293 cAMP-luciferase reporter cells, luminescence, 24 h; Potency, µM (highest dose often 38.3 µM), actives largely listed as inhibitors; 410,000 tested, 0.13% active; AID 624418, 2012;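 also: loss of luciferase light is scored as toxicity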
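To flag toxic compounds, the library was rerun on cells for 24 hr at 37 deg C and 5% CO2. Viability-linked luminescence was captured 12 min after adding luciferase detection reagent.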
GLP-1R inv ag = qHTS of GLP-1 Receptor Inverse Agonists (Inhibition Mode); AID 624417, 2012; HEK293 GLP-1R CRE-luciferase, luminescence, 24 h; GLP-1R form is constitutively active; Potency, µM (doses to about 38.3 µM), hits mostly inhibitors; 410,000 tested, 1.6% active; also: nearly all actives have a fitted effect of over 55% in size
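Seeding at 200 cells/uL, 12 h culture, 24 hr compound treatment, then luciferase reagent and a luminescence read; cells are HEK293 stably expressing a constitutively active GLP-1R plus cAMP-responsive luciferase.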
PTHR1 ag = qHTS for PTHR1 Agonists: Primary Screen; HEK293 GP2 PTHR1 cells, GloSensor cAMP luminescence, 1 h; Potency, µM (top dose mostly 115 µM), hits mostly activators; 410,000 tested, 0.075% active; AID 743266, 2014; also: nearly all actives have a fitted effect of over 55% in size
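HEK-293-derived GP2 cells expressing PTHR1 and a GloSensor cAMP reporter, 3,000/well, plated overnight, given luciferin plus IBMX (each 0.5 mM as added) for 1 h at 37 °C, then compound for 1 h at 37 °C. Luminescence was read after 15 min at room temperature.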
IDH1 R132H inh = qHTS for Inhibitors of mutant isocitrate dehydrogenase 1 (IDH1): qHTS; 390,000 tested, 0.093% active; IDH1-R132H enzyme, NADPH consumption, diaphorase/resazurin fluorescence; Isocitrate dehydrogenase [NADP] cytoplasmic (Homo sapiens), O75874; Potency, µM (doses to about 76.6 µM), actives largely listed as inhibitors; also: nearly all actives have a fitted effect of over 65% in size
Target sequence (O75874 whole entry R132H, stated change not applied): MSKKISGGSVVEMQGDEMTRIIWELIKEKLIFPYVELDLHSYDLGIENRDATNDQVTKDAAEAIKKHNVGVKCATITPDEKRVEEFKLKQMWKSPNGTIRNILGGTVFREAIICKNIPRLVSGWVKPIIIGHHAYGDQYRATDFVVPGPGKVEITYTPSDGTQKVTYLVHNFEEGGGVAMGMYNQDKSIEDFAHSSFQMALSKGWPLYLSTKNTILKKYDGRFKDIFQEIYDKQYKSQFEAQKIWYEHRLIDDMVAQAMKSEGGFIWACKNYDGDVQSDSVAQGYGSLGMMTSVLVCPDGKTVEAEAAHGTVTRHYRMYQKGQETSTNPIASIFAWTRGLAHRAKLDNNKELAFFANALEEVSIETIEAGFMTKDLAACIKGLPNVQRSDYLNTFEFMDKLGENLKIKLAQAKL
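IDH1-R132H (0.5 ug/mL dispensed) in pH 7.5 Tris buffer was preincubated 30 min with compound, then given a substrate mix of 0.016 mM NADPH and 2 mM alpha-KG for 80 min at room temperature; remaining NADPH was read by diaphorase/resazurin fluorescence.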
LDHA inh = qHTS assay for inhibitors of human lactate dehydrogenase; 480,000 tested, 0.15% active; purified LDHA, NADH/diaphorase-resazurin fluorescence; stronger effect = lower value; L-lactate dehydrogenase A chain (Homo sapiens), P00338; activity change, % (values are at about 110 or 230 µM); in the data active = activity change below about -30%; inconclusive = mostly about -25% to -30%
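LDH5 2 nM; NADH 0.06 mM, pyruvate 0.2 mM; 200 mM Tris pH 7.4, EDTA, Tween-20; 5 min RT. Detection: diaphorase 0.133 mg/mL + resazurin 37 µM, fluorescence ex540/em590 at 0 and 20 min; normalized to enzyme-free and DMSO wells.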
Resorufin autofl = qHTS for Inhibitors of mutant isocitrate dehydrogenase 1 (IDH1): Cherrypicks Autofluorescence Interference; shares compounds with IDH1 R132H inh; Resorufin detection reagent fluorescence interference, cell-free; inhibition of signal, % at 51.2 µM; 750 tested, under 10 active; AID 623980, 2012
WT IDH1 inh = qHTS for Inhibitors of mutant isocitrate dehydrogenase 1 (IDH1): Cherrypicks in WT IDH1; shares compounds with IDH1 R132H inh; WT IDH1 enzyme, NADPH diaphorase/resazurin fluorescence; Potency, µM (doses to about 115 µM), actives largely listed as inhibitors; 750 tested, 9% active; also: nearly all actives have a fitted effect of over 55% in size
Target sequence (O75874 whole entry, looked up): as the sequence (O75874 whole entry R132H, stated change not applied) above, with H132R counted along it
mIDH1 confirm = qHTS for Inhibitors of mutant isocitrate dehydrogenase 1 (IDH1): Confirmation of Cherrypicks; shares compounds with IDH1 R132H inh; IDH1 R132H enzyme, NADPH diaphorase/resazurin fluorescence; Potency, µM (top dose mostly 76.6 µM), most hits filed as inhibitors; 750 tested, 83% active; AID 624002, 2012; also: nearly all actives have a fitted effect of over 50% in size
A number is an active result; - = inactive; ? = inconclusive; . = no result given. Unless noted, calls follow the shape of the dose curve; as a rule, active = well fitted curve in the direction sought with a large enough effect; inconclusive = small, poorly fitted or top-dose-only effect, or another doubt; inactive = no such curve, though single readings can be large; an effect the other way counts as inactive or inconclusive.

SMILES	GLP-1R agonist	GLP1R cytotox	GLP-1R inv ag	PTHR1 ag	IDH1 R132H inh	LDHA inh	Resorufin autofl	WT IDH1 inh	mIDH1 confirm
O=C(NCc1ccccc1Cl)C(=O)Nc1cccc(O)c1	.	.	.	.	.	-	.	.	.
COCc1ccc(-c2c(-c3ccsc3)oc(=O)c3cc(OC)c(OC)cc23)cc1	-	-	-	-	16µM	-	-	-	10µM
CN(c1ccccc1)c1ccc(/C=C/[N+](=O)[O-])cc1	-	-	?	-	29µM	-	-	71µM	22µM
O=C(c1cccs1)N1CCN=C1SCc1cccnc1	-	-	-	?	-	-	.	.	.
Cc1c(C)n(CCCN(C)C)c2ncn3nc(-c4ccccn4)nc3c12	.	.	.	.	.	-	.	.	.
COc1ccc(OC)c(-c2nnc3n2N=C(c2ccc(OC)c(OC4CCCC4)c2)CS3)c1	-	.	.	-	.	-	-	-	14.1µM
COC(=O)c1c(NC(=O)COC(=O)c2ccc(O)cc2)sc2c1CCCCC2	-	-	-	-	?	-	-	-	-
Cc1ccccc1N(C(=O)c1snc(C(N)=O)c1N)C(C(=O)NC1CCCC1)c1ccco1 (stereo unspecified)	-	-	?	-	?	-	-	-	40µM
Cc1cc(C2=NNC(=NC(C)C)SC2)c(C)n1C1CC1	.	.	.	.	.	-	.	.	.
N#Cc1nc(-c2ccc(S(=O)(=O)N3CCOCC3)cc2)oc1NCCCn1ccnc1	.	.	.	.	.	-	.	.	.
CC(C)Cn1c(N2CCN(CC(=O)Nc3ccc(Cl)cc3)CC2)nc2ccccc21	-	-	10µM	-	-	-	.	.	.
O=S(=O)(c1ccc(NC(=S)NN=Cc2ccccc2O)cc1)N1CCCCC1	-	-	?	-	46µM	-	-	-	22µM
COc1ccc(-n2cc(-c3ccccc3)c3c(N4CCOCC4)ncnc32)cc1	-	-	3.5µM	-	-	-	.	.	.
Cc1ccc(C(C(=O)NC2CCCC2)N(Cc2ccc(F)cc2)C(=O)c2snc(C(N)=O)c2N)o1 (stereo unspecified)	-	-	?	-	?	-	-	-	?
CN1CCN(NC(=O)c2cc(-c3ccc(Cl)s3)nc3ccccc23)CC1	-	-	?	-	?	-	-	-	-
CCNc1c(NC(=O)Nc2ccccc2C)c(=O)oc2ccccc12	.	.	.	.	.	-	.	.	.
CC(=O)N(c1ccccc1)C1CC(C)N(C(=O)c2ccccc2)c2ccccc21 (stereo unspecified)	-	-	-	-	-	-	.	.	.
CCS(=O)(=O)N1CCc2ccc(NC(=O)NCCC(C)C)cc21	.	.	.	.	.	-	.	.	.
Cc1ccc(C(NC(=O)C(C)C)c2cc([N+](=O)[O-])c3cccnc3c2O)cc1 (stereo unspecified)	-	?	?	-	?	-	-	?	28µM
Cc1ccc(O)c(-c2n[nH]c3c2C(c2ccc(F)cc2)N(Cc2ccco2)C3=O)c1 (stereo unspecified)	.	-	?	-	40µM	-	-	-	28µM
O=C(CCCN1C(=O)/C(=C\c2ccccc2)SC1=S)Nc1ccc(O)cc1	-	10µM	?	-	-	-	.	.	.
CC[C@]12c3[nH]c4cc(-c5ccco5)ccc4c3CCN1C(=O)[C@@H](CC(=O)NC/C=C(\C)CCC=C(C)C)C[C@@H]2C(=O)N1CCN(C(=O)C2CC2)CC1	-	-	?	-	35.5µM	-	-	-	-
CCCn1c(C2CCCN2c2nc(-c3cccc(Br)c3)cs2)nc2ccccc21 (stereo unspecified)	-	4.47µM	?	-	?	-	-	-	25.1µM
Cc1c(CC(=O)NCC(=O)O)c(=O)oc2cc3occ(-c4ccccc4)c3cc12	-	-	-	-	-	-85	.	.	.
Fc1ccc(-n2cc(-c3ccccc3)c3c(N4CCOCC4)ncnc32)cc1	-	-	?	-	-	-	.	.	.
SMILES	GLP-1R agonist	GLP1R cytotox	GLP-1R inv ag	PTHR1 ag	IDH1 R132H inh	LDHA inh	Resorufin autofl	WT IDH1 inh	mIDH1 confirm
FC(F)(F)c1cccc(Nc2c3c(nc4ccc(Cl)cc24)CCC3)c1	.	?	?	-	?	-	-	-	?
COCCn1c(-n2nc(C)c(C)c2C)nc2c1c(=O)[nH]c(=O)n2C	.	.	.	.	.	-	.	.	.
COc1ccc(NC2=C(c3ccccc3)C(=O)c3ccccc32)cc1Cl	.	-	-	-	?	-	-	-	7.1µM
COc1ccc(NC(=O)Cc2cnc(-n3cccc3)s2)cc1OC	.	.	.	.	.	-	.	.	.
Cc1cc2oc(=O)cc(CN(C)CCO)c2cc1C	.	.	.	.	.	-	.	.	.
Cc1c(CC(=O)Nc2ccc(C(F)(F)F)cc2)c(=O)oc2cc(O)ccc12	.	.	.	.	.	-	.	.	.
CCCCOc1ccccc1C(=O)Nc1ccc(OCCC)c2ncccc12	.	.	.	.	.	-	.	.	.
Cc1ccc(OC(C)C(=O)Nc2cc(-c3ccc(F)c(F)c3)no2)cc1C (stereo unspecified)	.	.	.	.	.	-	.	.	.
C=CCOc1ccc(/C=C/C(=O)c2ccc(OCCCCC)cc2)cc1	.	.	.	.	.	-	.	.	.
COC(=O)c1ccc(NC(=O)CC2C(=O)N(c3ccc(F)cc3)C(=O)N2Cc2ccc(OC)cc2)cc1 (stereo unspecified)	.	-	-	-	-	-	.	.	.
Cc1ccc(S(=O)(=O)N2CCCC(C(=O)NCCc3ccc4c(c3)OCO4)C2)cc1 (stereo unspecified)	-	-	13µM	-	-	-	.	.	.
Cc1cc(C)cc(N(C(=O)c2sc(C)nc2C)C(C(=O)NCc2ccco2)c2ccccc2)c1 (stereo unspecified)	-	-	-	-	?	-	-	-	12.6µM
